This passage reports Potency results from PubChem BioAssay (NCATS).

Results filed as inconclusive are left out. Entries that show only a call come without a potency. The source made the active and inactive calls. The call rests on the fitted dose curve; in most records, active means well fitted inhibition curve with a large enough effect; inconclusive means small, poorly fitted or top-dose-only effect; inactive means no such curve, though single readings can be large or run the other way.
Potency means the concentration at half of the fitted maximal effect.

Chain of Papain (Carica papaya) (P00784 whole entry, looked up): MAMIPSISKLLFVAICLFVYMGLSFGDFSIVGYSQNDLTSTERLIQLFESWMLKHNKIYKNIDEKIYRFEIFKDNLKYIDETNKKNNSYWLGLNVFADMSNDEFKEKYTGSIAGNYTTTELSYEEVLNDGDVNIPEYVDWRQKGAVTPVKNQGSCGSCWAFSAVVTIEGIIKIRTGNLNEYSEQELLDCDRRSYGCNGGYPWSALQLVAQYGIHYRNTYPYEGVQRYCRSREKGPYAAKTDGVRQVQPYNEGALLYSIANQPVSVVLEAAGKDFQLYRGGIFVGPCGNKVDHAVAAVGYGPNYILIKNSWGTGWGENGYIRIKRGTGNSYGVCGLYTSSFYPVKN

This assay concerns the target Papain (Carica papaya) (UniProt P00784). In words: Primary qHTS assay for inhibitors of the protease papain (AID 1645873).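 Further: papain turnover of Z-FR-AMC read as the AMC fluorescence gain over 10 min.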 Conditions: papain Z-FR-AMC cleavage, AMC fluorescence; series mostly up to 49.8 µM.
On to `O=C(Cc1ccc(Cl)c(Cl)c1)N1CCCCC1CN1CCCC1` (stereo not drawn), for which the Potency entry was “inactive”.

As for `C[C@]12CCC3C(CC[C@H]4C[C@H](O)CC[C@]34C)C1CC[C@@H]2C(=O)CO` (stereo partly drawn), the Potency entry is “inactive”.

`c1ccc(C2(c3ccccc3)CC2C2=NCCN2)cc1` (stereo not drawn): the Potency result is “inactive”.

On to `NC(N)=NOCCC(N)C(=O)O` (stereo not drawn), for which the Potency result is “inactive”.

For the compound `NC(=NCCC[C@H](N)C(=O)O)N[N+](=O)[O-]`, the Potency result was “inactive”.

For the compound `O=C(O)CC[N+](=O)[O-]`, the Potency result is “inactive”.

Turning to `CC(=O)[C@H]1CCC2C3CC[C@H]4C[C@H](O)CC[C@]4(C)C3CC[C@@]21C` (stereo partly drawn), the Potency result is “inactive”.

On to `CS(=N)(=O)CC[C@H](N)C(=O)O` (stereo partly drawn), for which the Potency entry was “inactive”.

On to `NC(=O)CN1CC(O)CC1=O` (stereo not drawn), for which the Potency entry is “inactive”.

Regarding `O=C(O)Cc1cnc[nH]1`, the Potency result was “inactive”.

For `Oc1ccc2c3c1O[C@H]1c4[nH]c5c(c4C[C@@]4(O)[C@@H](C2)N(CC2CC2)CC[C@]314)C[C@@]1(O)[C@H]2Cc3ccc(O)c4c3[C@@]1(CCN2CC1CC1)[C@H]5O4`, the Potency result was “inactive”.

With `NCCc1c[nH]c2ccccc12`, the Potency result was “inactive”.

As to `CNCCc1c[nH]c2ccc(O)cc12`, the Potency result was “inactive”.

Take `c1ccc2sc(C3(N4CCCCC4)CCCCC3)cc2c1`: the Potency entry is “inactive”.

Regarding `CC(Cc1ccc(O)cc1)NCC(O)c1cc(O)cc(O)c1` (stereo not drawn), the Potency result is “inactive”.

Take `CCCCc1ccc(C(=O)O)nc1`: the Potency result was “inactive”.

`C[C@@H]1O[C@H](C[N+](C)(C)C)C[C@H]1O`: the Potency result is “inactive”.

Take `Cn1cnc(CCN)c1`: the Potency entry was “inactive”.

On to `C[N+](C)(C)CC(=O)O`, for which the Potency result was “inactive”.

With `Cc1nccc2c1[nH]c1ccccc12`, the Potency is 28.2 µM (active).

Regarding `O=C(O)[C@@H]1CCN1`, the Potency result was “inactive”.

Consider `CNCCc1ccc(O)c(O)c1`, for which the Potency entry is “inactive”.

On to `O=C1CCCN1CC#CCN1CCCC1`, for which the Potency result was “inactive”.
